Measurements as given in ChEMBL document CHEMBL5598561, “ASAP - In vitro binding kinetics” (2024).

Target: Nonstructural protein 3 (Zika virus) (UniProt A0A024AXB9)
Conditions: PRVABC59, Concentration 10.0 uM

Nonstructural protein 3 (Zika virus), sequence (A0A024AXB9 as listed by the source): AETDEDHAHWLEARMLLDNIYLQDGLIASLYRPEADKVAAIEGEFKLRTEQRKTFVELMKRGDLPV

`CNCc1ccc(NC(=O)c2cc(Cl)cc3[nH]ncc23)cc1` gave a pKD (Immobilization level 3900.0 pg/mm2, Rmax 37.0 pg/mm2, ka 226628.924 M-1s-1, kd 2.375 1/s) of 4.98, a pKD (Immobilization level 4900.0 pg/mm2, Rmax 68.0 pg/mm2, ka 224620.672 M-1s-1, kd 2.867 1/s) of 4.89 and a pKD (Immobilization level 5500.0 pg/mm2, Rmax 65.0 pg/mm2, ka 234270.717 M-1s-1, kd 2.589 1/s) of 4.96. For the same compound, the pKD (Immobilization level 10000.0 pg/mm2, Rmax 32.0 pg/mm2, ka 593939.753 M-1s-1, kd 4.324 1/s) was 5.14, the pKD (Immobilization level 12000.0 pg/mm2, Rmax 64.0 pg/mm2, ka 470578.84 M-1s-1, kd 3.187 1/s) was 5.17 and the pKD (Immobilization level 13000.0 pg/mm2, Rmax 38.0 pg/mm2, ka 481481.04 M-1s-1, kd 3.216 1/s) was 5.17.

`O=C(Nc1ccc2c(c1)CNC2)c1cc(F)cc2[nH]ncc12` gave a pKD (Immobilization level 10000.0 pg/mm2, Rmax 50.0 pg/mm2, ka 86776.347 M-1s-1, kd 0.122 1/s) of 5.85, a pKD (Immobilization level 12000.0 pg/mm2, Rmax 119.0 pg/mm2, ka 21922.372 M-1s-1, kd 0.021 1/s) of 6.01 and a pKD (Immobilization level 13000.0 pg/mm2, Rmax 93.0 pg/mm2, ka 46087.669 M-1s-1, kd 0.088 1/s) of 5.72.

`N#C[C@]1(Nc2ccc3c(c2)CNC3)C(=O)Nc2ccc(Cl)cc21` showed a pKD (Immobilization level 10000.0 pg/mm2, Rmax 25.0 pg/mm2, ka 264211.625 M-1s-1, kd 1.585 1/s) of 5.22, a pKD (Immobilization level 12000.0 pg/mm2, Rmax 32.0 pg/mm2, ka 105814.14 M-1s-1, kd 0.856 1/s) of 5.09 and a pKD (Immobilization level 13000.0 pg/mm2, Rmax 39.0 pg/mm2, ka 121808.508 M-1s-1, kd 1.295 1/s) of 4.97.

Compound `O=C(Nc1ccc2c(c1)CNC2)c1cc(Br)cc2[nH]c([C@H]3CCOC3)nc12` has a pKD (Immobilization level 10000.0 pg/mm2, Rmax 19.0 pg/mm2, ka 727525.444 M-1s-1, kd 0.791 1/s) of 5.96, a pKD (Immobilization level 12000.0 pg/mm2, Rmax 41.0 pg/mm2, ka 451126.44 M-1s-1, kd 0.431 1/s) of 6.02 and a pKD (Immobilization level 13000.0 pg/mm2, Rmax 27.0 pg/mm2, ka 652953.753 M-1s-1, kd 0.609 1/s) of 6.03.

In the case of `COCCCN1Cc2ccc(NC(=O)c3cc(Cl)cc4[nH]ncc34)cc2C1`, the pKD (Immobilization level 3900.0 pg/mm2, Rmax 42.0 pg/mm2, ka 388632.967 M-1s-1, kd 5.459 1/s) is reported as 4.85, the pKD (Immobilization level 4900.0 pg/mm2, Rmax 39.0 pg/mm2, ka 367718.358 M-1s-1, kd 4.612 1/s) is reported as 4.9 and the pKD (Immobilization level 5500.0 pg/mm2, Rmax 38.0 pg/mm2, ka 400996.136 M-1s-1, kd 4.84 1/s) is reported as 4.92. For the same compound, the pKD (Immobilization level 10000.0 pg/mm2, Rmax 39.0 pg/mm2, ka 289414.732 M-1s-1, kd 5.077 1/s) was 4.76, the pKD (Immobilization level 12000.0 pg/mm2, Rmax 59.0 pg/mm2, ka 250455.768 M-1s-1, kd 3.882 1/s) was 4.81 and the pKD (Immobilization level 13000.0 pg/mm2, Rmax 33.0 pg/mm2, ka 234107.52 M-1s-1, kd 2.737 1/s) was 4.93.

`CNC(=O)[C@H](Nc1ccc2c(c1)CNC2)c1cc(Cl)cc2[nH]ncc12` showed a pKD (Immobilization level 3900.0 pg/mm2, Rmax 42.0 pg/mm2, ka 444409.109 M-1s-1, kd 0.101 1/s) of 6.65, a pKD (Immobilization level 4900.0 pg/mm2, Rmax 59.0 pg/mm2, ka 262811.946 M-1s-1, kd 0.117 1/s) of 6.35 and a pKD (Immobilization level 5500.0 pg/mm2, Rmax 61.0 pg/mm2, ka 294175.896 M-1s-1, kd 0.112 1/s) of 6.42. The pKD (Immobilization level 10000.0 pg/mm2, Rmax 56.0 pg/mm2, ka 424251.343 M-1s-1, kd 0.126 1/s) was 6.53, the pKD (Immobilization level 12000.0 pg/mm2, Rmax 69.0 pg/mm2, ka 214381.257 M-1s-1, kd 0.135 1/s) was 6.2 and the pKD (Immobilization level 13000.0 pg/mm2, Rmax 81.0 pg/mm2, ka 342437.146 M-1s-1, kd 0.116 1/s) was 6.47.

With `N[C@H]1CCc2ccc(NC(=O)c3cc(Cl)cc4[nH]ncc34)cc21` the pKD (Immobilization level 3900.0 pg/mm2, Rmax 29.0 pg/mm2, ka 348858.596 M-1s-1, kd 0.945 1/s) was 5.57, the pKD (Immobilization level 4900.0 pg/mm2, Rmax 45.0 pg/mm2, ka 214378.611 M-1s-1, kd 0.858 1/s) was 5.4 and the pKD (Immobilization level 5500.0 pg/mm2, Rmax 42.0 pg/mm2, ka 277409.149 M-1s-1, kd 0.816 1/s) was 5.53. The pKD (Immobilization level 10000.0 pg/mm2, Rmax 43.0 pg/mm2, ka 267738.182 M-1s-1, kd 1.043 1/s) was 5.41, the pKD (Immobilization level 12000.0 pg/mm2, Rmax 61.0 pg/mm2, ka 230496.11 M-1s-1, kd 0.784 1/s) was 5.47 and the pKD (Immobilization level 13000.0 pg/mm2, Rmax 48.0 pg/mm2, ka 351322.313 M-1s-1, kd 0.852 1/s) was 5.62.

With `O=C(Nc1ccc2c(c1)CNC2)c1cc(C(F)(F)F)cc2[nH]ccc12` the pKD (Immobilization level 3900.0 pg/mm2, Rmax 30.0 pg/mm2, ka 544431.648 M-1s-1, kd 0.73 1/s) was 5.87, the pKD (Immobilization level 4900.0 pg/mm2, Rmax 46.0 pg/mm2, ka 302890.351 M-1s-1, kd 0.564 1/s) was 5.73 and the pKD (Immobilization level 5500.0 pg/mm2, Rmax 46.0 pg/mm2, ka 376673.864 M-1s-1, kd 0.583 1/s) was 5.81. It also gave a pKD (Immobilization level 10000.0 pg/mm2, Rmax 31.0 pg/mm2, ka 377188.867 M-1s-1, kd 0.653 1/s) of 5.76, a pKD (Immobilization level 12000.0 pg/mm2, Rmax 50.0 pg/mm2, ka 339395.125 M-1s-1, kd 0.433 1/s) of 5.89 and a pKD (Immobilization level 13000.0 pg/mm2, Rmax 43.0 pg/mm2, ka 290221.417 M-1s-1, kd 0.559 1/s) of 5.71.

For `O=C(Nc1ccc([C@H]2CCNC2)cc1)c1cc(Cl)cc2[nH]ncc12`, the pKD (Immobilization level 10000.0 pg/mm2, Rmax 36.0 pg/mm2, ka 266986.751 M-1s-1, kd 3.172 1/s) was 4.92, the pKD (Immobilization level 12000.0 pg/mm2, Rmax 43.0 pg/mm2, ka 228557.467 M-1s-1, kd 2.265 1/s) was 5 and the pKD (Immobilization level 13000.0 pg/mm2, Rmax 32.0 pg/mm2, ka 486506.686 M-1s-1, kd 3.313 1/s) was 5.17.

Compound `O=C(NCc1ccc(F)cc1)[C@H](Nc1ccc2c(c1)CNC2)c1cc(Cl)cc2[nH]ncc12` has a pKD (Immobilization level 10000.0 pg/mm2, Rmax 51.0 pg/mm2, ka 449498.965 M-1s-1, kd 0.143 1/s) of 6.5, a pKD (Immobilization level 12000.0 pg/mm2, Rmax 66.0 pg/mm2, ka 240349.747 M-1s-1, kd 0.114 1/s) of 6.32 and a pKD (Immobilization level 13000.0 pg/mm2, Rmax 64.0 pg/mm2, ka 328786.628 M-1s-1, kd 0.139 1/s) of 6.37.

Work on `Cn1ncc2c(C(=O)Nc3ccc4c(c3)CNC4)cc(Br)cc21` yielded a pKD (Immobilization level 10000.0 pg/mm2, Rmax 23.0 pg/mm2, ka 300646.199 M-1s-1, kd 0.327 1/s) of 5.96, a pKD (Immobilization level 12000.0 pg/mm2, Rmax 66.0 pg/mm2, ka 115064.14 M-1s-1, kd 0.186 1/s) of 5.79 and a pKD (Immobilization level 13000.0 pg/mm2, Rmax 35.0 pg/mm2, ka 218446.798 M-1s-1, kd 0.273 1/s) of 5.9.

`NCCc1cccc(NC(=O)c2cc(Cl)cc3[nH]ncc23)c1` gave a pKD (Immobilization level 3900.0 pg/mm2, Rmax 45.0 pg/mm2, ka 242931.571 M-1s-1, kd 0.931 1/s) of 5.42, a pKD (Immobilization level 4900.0 pg/mm2, Rmax 34.0 pg/mm2, ka 409629.847 M-1s-1, kd 0.648 1/s) of 5.8 and a pKD (Immobilization level 5500.0 pg/mm2, Rmax 28.0 pg/mm2, ka 470049.02 M-1s-1, kd 0.591 1/s) of 5.9. For the same compound, the pKD (Immobilization level 10000.0 pg/mm2, Rmax 29.0 pg/mm2, ka 565007.877 M-1s-1, kd 0.814 1/s) was 5.84, the pKD (Immobilization level 12000.0 pg/mm2, Rmax 46.0 pg/mm2, ka 296699.948 M-1s-1, kd 0.701 1/s) was 5.63 and the pKD (Immobilization level 13000.0 pg/mm2, Rmax 42.0 pg/mm2, ka 451227.872 M-1s-1, kd 0.736 1/s) was 5.79.

For `O=C(Nc1ccc2c(c1)CCNCC2)c1cc(Cl)cc2[nH]ncc12`, the pKD (Immobilization level 3900.0 pg/mm2, Rmax 28.0 pg/mm2, ka 176787.489 M-1s-1, kd 0.385 1/s) was 5.66, the pKD (Immobilization level 4900.0 pg/mm2, Rmax 58.0 pg/mm2, ka 81779.894 M-1s-1, kd 0.366 1/s) was 5.35 and the pKD (Immobilization level 5500.0 pg/mm2, Rmax 55.0 pg/mm2, ka 98394.506 M-1s-1, kd 0.363 1/s) was 5.43. It also gave a pKD (Immobilization level 10000.0 pg/mm2, Rmax 51.0 pg/mm2, ka 117713.558 M-1s-1, kd 0.472 1/s) of 5.4, a pKD (Immobilization level 12000.0 pg/mm2, Rmax 47.0 pg/mm2, ka 102680.383 M-1s-1, kd 0.29 1/s) of 5.55 and a pKD (Immobilization level 13000.0 pg/mm2, Rmax 85.0 pg/mm2, ka 77805.794 M-1s-1, kd 0.391 1/s) of 5.3.
